nsP2pro primary: Primary qHTS for inhibitors of NSP2Pro chikungunya virus (CHIKV). FRET peptide cleavage, nsP2pro, fluorescence 1 h. Potency, µM (titrated, usually from 24.9 µM), without a hit: at the top dose activity change, negative = inhibition, hits mostly inhibitors. actives 1.1% (n = 31,000). AID 1964107, 2024; note: nearly all actives have a fitted effect of over 60% in size
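FRET cleavage of 2.5 uM peptide 2 by 150 nM CHIKV protease domain at pH 8.0 (Tris, Tween 20). Compounds at 7 concentrations (up to 25 uM) preincubated 15 min. Fluorescence read after 1 h at room temperature.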
CHIKV nsP2 cell: Secondary cell base assay for inhibitors of NSP2Pro Chikungunya virus (CHIKV); Potency, µM (highest dose often 51.1 µM), without a hit: at the top dose activity change, negative = inhibition, hits mostly inhibitors; cell-based CHIKV nsP2 protease reporter assay; actives 10% (n = 450); shares compounds with nsP2pro primary; note: nearly all actives have a fitted effect of over 70% in size
NSP2 full ctr: Selectivity profile for inhibitors of NSP2Pro chikungunya virus (CHIKV): Full length NSP2 enzyme counterscreen (CHIKV-NSP2) | shares compounds with nsP2pro primary | Full-length CHIKV NSP2 protease enzymatic counterscreen | Potency, µM (titrated, usually from 50.7 µM), inactives show at the highest dose activity change, negative = inhibition, usual class: inhibitors | actives 39% (n = 410); note: nearly all actives have a fitted effect of over 65% in size
Furin counterscr: Selectivity profile for inhibitors of NSP2Pro chikungunya virus (CHIKV): Human furin counterscreen; Potency, µM (titrated, usually from 50.6 µM), inactives show top-dose activity change, negative = inhibition, most hits filed as inhibitors; shares compounds with nsP2pro primary; Recombinant human furin enzymatic counterscreen, fluorogenic substrate; AID 1964102, 2024; actives 6% (n = 410)
NS23 peptide cs: Selectivity profile for inhibitors of NSP2Pro chikungunya virus (CHIKV): Endogenous NS2/3 peptide Counterscreen | shares compounds with nsP2pro primary | Purified CHIKV nsP2 protease, endogenous NS2/3 peptide cleavage | Potency, µM (doses to about 51 µM), for the others: at the top dose activity change, negative = inhibition, most hits filed as inhibitors | actives 34% (n = 410) | AID 1964103, 2024; note: nearly all actives have a fitted effect of over 55% in size
Papain counter: Selectivity profile for inhibitors of NSP2Pro chikungunya virus (CHIKV): Papain Counterscreen; shares compounds with nsP2pro primary; purified papain protease activity, enzymatic inhibition; Potency, µM (series often up to 51 µM), inactives show top-dose activity change, negative = inhibition, actives largely listed as inhibitors; actives 5% (n = 410)
Target sequence (P00784 whole entry, looked up): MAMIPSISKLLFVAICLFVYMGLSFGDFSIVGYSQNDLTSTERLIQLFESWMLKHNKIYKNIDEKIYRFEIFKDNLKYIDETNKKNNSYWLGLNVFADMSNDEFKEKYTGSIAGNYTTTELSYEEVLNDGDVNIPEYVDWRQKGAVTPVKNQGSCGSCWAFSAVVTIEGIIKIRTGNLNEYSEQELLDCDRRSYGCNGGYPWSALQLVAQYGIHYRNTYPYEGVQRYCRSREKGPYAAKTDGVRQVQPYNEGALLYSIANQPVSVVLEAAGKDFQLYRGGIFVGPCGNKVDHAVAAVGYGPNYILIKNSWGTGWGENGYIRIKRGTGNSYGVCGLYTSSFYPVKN
nsP2pro confirm: Confirmatory qHTS for inhibitors of NSP2Pro chikungunya virus (CHIKV) | shares compounds with nsP2pro primary | CHIKV nsP2 protease enzymatic activity, qHTS | Potency, µM (titrated, usually from 25.5 µM), for the others: at the highest dose activity change, negative = inhibition, usual class: inhibitors | actives 43% (n = 410) | AID 1964105, 2024; note: nearly all actives have a fitted effect of over 75% in size
HCV NS3 counter: Selectivity profile for inhibitors of NSP2Pro chikungunya virus (CHIKV): NS34A-HCV Counterscreen; shares compounds with nsP2pro primary; Potency, µM (top dose mostly 50.9 µM), hits mostly inhibitors; HCV NS3/4A protease biochemical counterscreen; AID 1964106, 2024; actives 20% (n = 410); note: nearly all actives have a fitted effect of over 55% in size
An asterisk follows results filed as active; i = inactive; u = inconclusive; x = no result given; ! = not active in a repeat; [ ] = dose if it differs, or a comment. Only a selection was taken, and hits are over-represented in it overall. Calls come from the whole dose curve. % is set by controls: 0 for no effect and ±100 for the full control effect; potency is the fitted concentration of half-maximal effect.

SMILES | nsP2pro primary | CHIKV nsP2 cell | others
COc1ccc(-c2noc(-c3cccnc3NCc3ccco3)n2)cc1 | u | -4.0%
Cc1ccc(C(=O)OCc2ccc([C@@H](CN)C(=O)Nc3ccc4cnccc4c3)cc2)c(C)c1 | 105.1%[10 µM] | x
COc1cc(F)c(CN2CCC3(CCCNC3)C2)c(F)c1 (stereo not drawn) | 11.5% | x
CC1(C)CC[C@]23CO[C@@]4(CCC5[C@@]6(C)CC[C@H](O[C@@H]7OC[C@H](O[C@@H]8O[C@H](CO)[C@@H](O)[C@H](O)[C@H]8O[C@@H]8OC[C@@H](O)[C@H](O)[C@H]8O)[C@H](O)[C@H]7O)[C@@](C)(CO)C6CC[C@@]5(C)[C@]4(C)CC2=O)[C@@H]3C1 (stereo partly drawn) | -10.5%[5.1 µM] | x
CC(C)CC(=O)N1CC(=O)Nc2ccc(F)cc2C1c1ccccc1 (stereo not drawn) | -27.7% | x
C=C1C(=O)CC2OC2(C)CC2OC(=O)C(=C)C2C(O)C1OC(=O)/C(C)=C\C (stereo not drawn) | 18.3% | x
Cc1noc(C2CN(C(=O)c3cc(-c4ccco4)[nH]n3)CC2c2ccccc2)n1 (stereo not drawn) | 10µM* | 7.9% | NSP2 full ctr=8.19µM*;Furin counterscr=-9.3%;NS23 peptide cs=u;Papain counter=-13.4%;nsP2pro confirm=8.96µM*;HCV NS3 counter=u
CC1OC(O[C@H]2CC[C@@]3(C)C(CC[C@]4(C)C3CC=C3C5CC(C)(C)CC[C@]5(C(=O)OC5OC(CO)C(OC6OCC(OC7OCC(O)C(O)C7O)C(O)C6O)C(O)C5O)CC[C@]34C)C2(C)C)C(O)C(O)C1OC1OC(CO)C(O)C(OC2OC(CO)C(O)C(O)C2O)C1O (stereo partly drawn) | 6.5%[5.1 µM] | x
C[C@@H]1O[C@@H](O[C@H]2[C@@H]3C=CO[C@@H](O[C@@H]4O[C@H](CO)[C@@H](O)[C@H](O)[C@H]4O)[C@@H]3[C@@]3(CO)O[C@@H]23)[C@H](O)[C@H](OC(=O)/C=C/c2ccc(O)c(O)c2)[C@H]1O | u | 6.5%[17.6 µM] | NSP2 full ctr=-6.4%[17.3 µM];Furin counterscr=-7.0%[17.3 µM];NS23 peptide cs=-16.5%[17.2 µM];Papain counter=-10.6%[17.2 µM];nsP2pro confirm=-13.9%[8.62 µM];HCV NS3 counter=i
Cc1ccc(S(=O)(=O)Nc2cncc(C(=O)Nc3nc(-c4ccccc4)cs3)c2)cc1 | i | x
COCCn1c(C)cnc1CCNC(=O)NCC(C)C | i | x
COc1ccccc1CNC(=O)C[C@@H]1[C@H](O)CCC2[C@](C)(CO)[C@H](OC(=O)NC(C)C)CC[C@]21C (stereo partly drawn) | 3.7% | x
Cc1cccc(C(=O)Nc2ccc(N3CCC(CCN4CCOCC4)CC3)c(C(=O)O)c2)c1 | 4.47µM*! | 8.6% | NSP2 full ctr=-10.1%;Furin counterscr=2.6%;NS23 peptide cs=-3.4%;Papain counter=-3.2%;nsP2pro confirm=22.0%;HCV NS3 counter=u
COc1ccc(CN2COc3ccc4c(oc(=O)c5ccccc54)c3C2)cc1OC | -27.7% | x
NC(=O)c1ccccc1Nc1ccnc(Nc2cccc(O)c2)n1 | 51.0% | x
CC(=O)O[C@@H]1[C@@H](OC(=O)/C=C/c2ccccc2)[C@H](C)O[C@@H](O[C@H]2[C@@H]3C=CO[C@@H](O[C@@H]4O[C@H](CO)[C@@H](O)[C@H](O)[C@H]4O)[C@@H]3[C@@]3(CO)O[C@@H]23)[C@@H]1OC(C)=O | -10.4%[10 µM] | x
O=C1C(=Cc2cccnc2)C(=O)c2ccccc21 | u | -11.2% | NSP2 full ctr=u;Furin counterscr=-9.9%;NS23 peptide cs=18.3µM*;Papain counter=-7.2%;nsP2pro confirm=5.04µM*;HCV NS3 counter=u
COCCN1CCC(CN(Cc2ccncc2)C(=O)C2CC23CCCC3)CC1 (stereo not drawn) | i | x
O=C(Nc1ccc(S(=O)(=O)Nc2ncccn2)cc1)c1cccc(Cl)c1 | -28.6% | x
O=C(/C=C/c1ccco1)Nc1ccc(F)cc1 | 6.31µM* | -20.0%
